# Source: PubChem
# FBW7 activator: human FBW7 E3 ligase activation, primary screen; Q969H0; AlphaScreen FBW7–phospho-cyclin E peptide binding, activator screen; normalized activity (activation), % at 26.1 µM; hit rate 0.13% among 650,000; AID 1259310; in the data active = normalized activity above about 1.9%;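 note: purified mutant Fbw7 with reduced substrate affinity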
# TEAD-YAP inh: TEAD-YAP interaction inhibition. inhibition, % at 9.12 µM. hit rate 1.4% among 640,000. HEK-TIYL cells, TEAD-Gal4/YAP UAS-luciferase luminescence; in the data active = inhibition above about 32%;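 note: 0% = median of test compound wells and 100% = reference inhibitor wells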
# GPR151 ag: activates the human receptor GPR151; AID 1508602; PathHunter beta-arrestin GPR151 cells, luminescence; Q8TDV0; hit rate 1% among 650,000; activation, % at 11.2 µM; in the data active = activation above about 4.9%;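 note: 0% = median of compound wells and 100% = cells with positive control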
# MITF inh: inhibitors of human MITF; O75030; AlphaScreen MITF homodimerization, bead proximity signal; inhibition, % at 2.6 µM; hit rate 0.91% among 650,000; AID 1259374; in the data active = inhibition above about 50%;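 note: 0% = vehicle wells with protein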
# GPR151 conf act: human GPR151 activation, confirmation screen; shares compounds with GPR151 ag; GPR151 PathHunter beta-arrestin cells, luminescence, 90 min; % of EA-reagent control over plate median; activation, % at 11.2 µM; 6,700 tested, under 10 active;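 active = mean percent activation across replicates above the confirmation screen cutoff of 4.91%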
# GPR119 counter: activates human GPR119 in a GPR151 counter-screen; shares compounds with GPR151 ag; activation, % at 11.2 µM; hit rate 0.3% among 6,700; GPR119 PathHunter beta-arrestin cells, luminescence, 90 min; 0 = compound-well median, 100 = enzyme-acceptor control;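 active = mean percent activation in the counterscreen above 29.09%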;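 note: counterscreen on off-target GPR119 to flag nonselective hits from the GPR151 activator screen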
# Target sequence (Q8TDV5 whole entry, looked up): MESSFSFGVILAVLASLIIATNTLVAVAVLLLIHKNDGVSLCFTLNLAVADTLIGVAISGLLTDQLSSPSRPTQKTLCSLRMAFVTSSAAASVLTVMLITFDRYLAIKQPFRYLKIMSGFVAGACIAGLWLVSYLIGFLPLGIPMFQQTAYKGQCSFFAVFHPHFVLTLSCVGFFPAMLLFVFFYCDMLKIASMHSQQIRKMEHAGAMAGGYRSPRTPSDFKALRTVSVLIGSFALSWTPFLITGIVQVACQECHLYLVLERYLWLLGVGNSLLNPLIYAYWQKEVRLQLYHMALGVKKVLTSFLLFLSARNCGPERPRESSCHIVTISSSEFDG
# The depositor's hits bear a star; nt = not tested or not shown. Sampled rows, rich in hits. Any-hit rate of the full collection: about 3.4%.
SMILES,FBW7 activator,TEAD-YAP inh,GPR151 ag,MITF inh,GPR151 conf act,GPR119 counter
O=C(O)CC(NC(=O)C12CC3CC(CC(C3)C1)C2)c1cccc([N+](=O)[O-])c1 (stereo unspecified),0,-13,6.0*,-4,0,0
COCCN1CCCc2ccc(NS(=O)(=O)c3ccc(C)cc3)cc21,0,11,3,16,nt,nt
O=C1c2cc(Cl)c(Cl)cc2C(=O)N1c1ccc(I)cc1,0,-15,-1,-4,nt,nt
COc1ccc(C(=O)N(CCCO)C(C)C(=O)NC2CCCCC2)cc1OC (stereo unspecified),1,4,5.1*,15,1,4
CCCN(CCC)C(=O)c1cc(-c2ccco2)[nH]n1,0,-1,5.2*,-1,0,-3
CCCc1nc2ccccc2c(=O)n1-c1c(C)n(C)n(-c2ccccc2)c1=O,0,-4,6.8*,4,0,-12
COCCCN1C(=S)NC2c3cc(Br)ccc3OC1(C)C2C (stereo unspecified),0,0,2,19,nt,nt
Cn1nccc1Nc1cccc(C(=O)NCCOc2ccccc2)n1,0,-33,11*,5,-1,-1
O=C(NCC1COc2ccccc2O1)c1n[nH]c(=O)c2ccccc12 (stereo unspecified),0,1,-1,7,nt,nt
CCOc1ccc(NC(=O)CSc2cn(Cc3cccc(F)c3)c3ccccc23)cc1,0,-5,18*,11,0,4
CCCN1C(=S)NC2c3ccccc3OC1(C)C2C (stereo unspecified),0,-1,7.5*,11,1,9
O=C(/C=C/c1ccc(F)cc1)c1ccc(N2CCOCC2)cc1,0,-13,1,2,nt,nt
COc1ccc(-c2nc3ccccc3s2)cc1NC(C)=O,0,-42,4.9*,7,0,-6
CCCOc1ccccc1CNC(C)(C)C,0,-13,9.3*,-22,1,3
Cc1ccc(Nc2nc(N3CCOCC3)nc3c2cnn3C)c(C)c1,0,-2,5.4*,2,0,4
O=C(CSc1nc2ccccc2n1S(=O)(=O)c1ccccc1)NCCc1ccccc1,0,-9,1,-8,nt,nt
O=C(Cc1cccs1)N1c2ccccc2CCc2ccccc21,0,-8,0,-10,nt,nt
CCOc1cc(C#N)c(NC(=O)c2ccncc2)cc1OCC,0,-11,1,-1,nt,nt
COC(=O)c1cn(NC(=O)c2cccnc2Cl)c(=O)c2ccccc12,0,-2,-1,0,nt,nt
CCOc1cc(/C=N/NS(C)(=O)=O)ccc1O,0,15,9.0*,11,0,-6
CC(=C1C(=O)c2ccccc2C1=O)N1CCN(Cc2ccc3c(c2)OCO3)CC1,0,-4,1,8,nt,nt
O=C(CCC1CCCCC1)NNC(=O)c1cnccn1,0,-3,6.5*,7,0,-1
Cc1ccc(C(=O)N/C(=C\c2ccco2)C(=O)Nc2ccccc2)cc1C,0,-10,5.6*,0,0,-5
CCCNc1cc(C)nc(-c2ccccc2)n1,0,-58,1,-3,nt,nt
C=C1C(C(=O)N2CCOCC2)C1C(=O)N1CCOCC1 (stereo unspecified),0,-7,5.4*,13,0,7
SMILES,FBW7 activator,TEAD-YAP inh,GPR151 ag,MITF inh,GPR151 conf act,GPR119 counter
CN(C)CCn1c2ccccc2n2cc(-c3ccc(-c4ccccc4)cc3)nc12,1,-7,-1,0,nt,nt
Cc1nn(CC(=O)Nc2ccc(O)cc2)c(C)c1[N+](=O)[O-],0,6,6.1*,19,0,2
COc1ccc(-c2cn3c(n2)sc2cc(C)ccc23)cc1,0,24,-2,-5,nt,nt
CC(C)c1ccccc1OCC(O)CNCCCn1ccnc1 (stereo unspecified),0,8,-1,40,nt,nt
C=C(C)CNc1nncc(-c2ccccc2C)n1,0,-5,6.2*,-6,0,1
COc1cccc(/C=N/NC(=O)C(C)Nc2ccc(C)cc2)c1O (stereo unspecified),0,17,12*,9,1,1
CCOC(=O)c1c(NC(=O)C(C)Sc2nnc(CNC(=O)Cc3ccccc3)n2-c2ccccc2OC)sc2c1CCC2 (stereo unspecified),1,10,1,9,nt,nt
Cc1cccc(NC(=O)CCC2CCN(C(=O)Cc3ccsc3)CC2)c1,0,-7,5.2*,16,0,1
O=C(NCCOc1ccccc1)c1ccnc(-c2csc3ccccc23)c1,0,6,4.9*,-16,1,-2
CC(=O)C1C2=C(CC(C)(C)CC2=O)OC2=C1C(=O)CC(C)(C)C2,0,-12,6.7*,3,0,-4
O=C1c2cccc3cccc(c23)N1Cc1c(O)ccc2ccccc12,0,6,5.5*,4,0,-6
CCOc1cc(/C=N/Nc2ccccn2)ccc1OCc1ccc(C(=O)OC)o1,0,-1,5.4*,-8,0,-1
COc1ccc(Nc2nc(N)nc(CN3CCN(c4ccccn4)CC3)n2)cc1,0,-7,0,9,nt,nt
COc1ccc(CCNc2nc(Nc3cnccn3)nc3c2ncn3-c2ccsc2)cc1,0,5,3,3,nt,nt
CCCCn1c(=NC(=O)C(C)(C)C)c(C(=O)OCC)cc2c(=O)n3ccccc3nc21,0,10,5.3*,1,0,14
O=C(COC(=O)c1cc(O)c(O)c(O)c1)NC1CCCc2ccccc21 (stereo unspecified),0,8,-1,32,nt,nt
CC(C)NC(=O)c1ccccc1NS(C)(=O)=O,0,-15,0,4,nt,nt
COc1cc(CO)ccc1OCc1cccc(F)c1,0,-44,-1,-22,nt,nt
Cn1nccc1Nc1nc(C(=O)Nc2ccccc2)cs1,0,-14,5.6*,9,0,-7
N#CC1=C(N)Oc2cc(O)ccc2C1C1CC=CCC1 (stereo unspecified),0,13,5.4*,7,0,2
COc1ccc2[nH]c3nc(SCC(=O)NC45CC6CC(CC(C6)C4)C5)nnc3c2c1,1,-5,0,-9,nt,nt
CC(C)CC(=O)NCCc1cccc(Cl)c1,0,-25,-1,9,nt,nt
CN(C)C(=O)CSc1nnc2c3ccccc3n(C)c2n1,0,1,2,4,nt,nt
O=C1NC(N2CCOCC2)=N/C1=C/c1ccc2c(c1)OCO2,0,-15,9.4*,5,0,6
